Screening results (PubChem)
RE007 growth inh: less growth of the S. pombe RE007 Vpr strain | S. pombe RE007 Vpr strain, BacTiter-Glo ATP luminescence, 24 h | Potency, µM (series often up to 92.2 µM), for the others: top-dose activity change, negative = less growth, most hits filed as inhibitors | actives 0.21% (n = 360,000) | AID 651644; active = well fitted falling curve with a large enough effect; inconclusive = small, poorly fitted or top-dose-only effect; inactive = no such curve, though single readings can be large or run the other way; note: potency is the fitted concentration of half-maximal effect; % is set by controls: 0 for no effect and ±100 for the full control effect; nearly all actives have a fitted effect of over 50% in size
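Fission yeast RE007 carrying one integrated HIV-1 vpr copy, seeded at OD 0.01 in PMG+AL medium with 23 nL pinned compound. Grown 24 h at 30 degrees; viability read by BacTiter-Glo luminescence after 5 min.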
Shiga toxin inh: Shiga toxin inhibition | inhibition, % at 38.7 µM | actives 9.2% (n = 290,000) | Vero cells, Shiga toxin protein synthesis inhibition reporter | AID 2315; in the data active = inhibition mostly above about 28%, no sharp cut-off; inactive = mostly below about 43%; note: 0% is about no effect
LmPK inhibitor: blocks Leishmania mexicana pyruvate kinase activity; AID 1721; actives 0.37% (n = 290,000); purified LmPK, Kinase-Glo ATP luminescence, 1 h; Potency, µM (titrated, usually from 57.5 µM), without a hit: top-dose activity change, negative = inhibition, most hits filed as inhibitors; Q27686; note: potency is the fitted concentration of half-maximal effect; % is set by controls: 0 for no effect and ±100 for the full control effect
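0.1 nM LmPK, 0.5 mM PEP, 0.1 mM ADP; 50 mM imidazole pH 7.2, 7 mM MgCl2, 50 mM KCl; 1 h RT. Kinase-Glo luminescence readout, normalized to no-enzyme (full inhibition) and uninhibited wells.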
FBPA Giardia inh: Giardia lamblia aldolase inhibition. purified Giardia FBPA. AID 2451. actives 0.71% (n = 290,000). Potency, µM (highest dose often 59.6 µM), for the others: top-dose activity, negative = inhibition, hits mostly inhibitors; note: potency is the fitted concentration of half-maximal effect; % is set by controls: 0 for no effect and ±100 for the full control effect; nearly all actives have a fitted effect of over 55% in size
Target sequence (A8B2U2 whole entry, looked up): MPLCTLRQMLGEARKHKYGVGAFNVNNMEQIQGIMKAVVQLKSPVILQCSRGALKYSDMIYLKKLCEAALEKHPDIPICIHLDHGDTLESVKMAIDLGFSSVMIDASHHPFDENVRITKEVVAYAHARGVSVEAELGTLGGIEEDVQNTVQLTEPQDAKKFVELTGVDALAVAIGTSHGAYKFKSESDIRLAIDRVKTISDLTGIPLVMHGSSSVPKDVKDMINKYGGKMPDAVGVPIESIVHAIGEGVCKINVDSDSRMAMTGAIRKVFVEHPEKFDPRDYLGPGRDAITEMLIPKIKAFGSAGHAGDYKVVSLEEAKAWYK
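40 nM FBPA preincubated 10 min at RT with compound (up to 57.5 uM final), then substrate plus GAPDH/TPI/NAD/arsenate coupling and diaphorase/resazurin added. Fluorescence read after 20 min at RT, 525/598 nm.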
Tb PYK inh: inhibitors of Trypanosoma brucei pyruvate kinase. TbPYK enzyme, Kinase-Glo Plus ATP luminescence, 45 min. actives 0.12% (n = 410,000). AID 624173. Q57TT1. Potency, µM (series often up to 76.8 µM), for the others: at the top dose activity, negative = inhibition, hits mostly inhibitors; note: potency is the fitted concentration of half-maximal effect; % is set by controls: 0 for no effect and ±100 for the full control effect; nearly all actives have a fitted effect of over 50% in size
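Assay buffer: 50 mM TEA pH 7.2, 100 mM KCl, 10 mM MgCl2, 0.05% BSA, 0.01% Tween-20. Pyruvate kinase from T. brucei plus substrate met compound, then ADP (130 uM final). Luminescence was read post 45 min RT.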
CHX counter: counter-screen hit for Shiga toxin inhibitors, cycloheximide | AID 2314 | max response, % | actives 12% (n = 300,000) | cell reporter, cycloheximide protein synthesis inhibition counterscreen; in the data active = max response mostly above about 13%, no sharp cut-off; inactive = mostly below about 14%; note: read at 38.3 µM for the half of the compounds with a filed dose; 0% is about no effect
The depositor's hits bear a star; ? = inconclusive; . = not tested or not shown; + = active, no number; [ ] = another dose, or the depositor's remark. Only a selection was taken, and hits are over-represented in it overall. Unless noted, calls come from the whole dose curve; as a rule, active = well fitted curve in the direction sought with a large enough effect; inconclusive = small, poorly fitted or top-dose-only effect, or another doubt; inactive = no such curve, though single readings can be large; an effect the other way counts as inactive or inconclusive.

SMILES | RE007 growth inh | Shiga toxin inh | LmPK inhibitor | FBPA Giardia inh | Tb PYK inh | CHX counter
CCn1c(-c2cc(-c3ccc(OC(C)C)cc3)nc3ccccc23)n[nH]c1=S | 1% | 44 | -1% | ? | -15% | 31*
COc1ccc(C(NC(=O)/C=C\c2ccco2)c2ccc(OC)c(OC)c2)cc1 (stereo unspecified) | -3% | 105* | 2% | 6% | ? | 25*
CCN(CC)C(=O)CSc1nc2sc3c(c2c(=O)n1CCCOC)CCC3 | 7% | . | 6% | 8% | -15% | -2
CCCC/C(=N\NC(=O)c1ccc(Br)o1)c1ccccc1 | -10% | 46* | 5% | -1% | -5% | 32*
CCOc1ccc(-c2cc(C(=O)NCC3CCCO3)c3ccccc3n2)cc1 (stereo unspecified) | 3% | 65* | 3% | 0% | 1% | 24*
CC(C)c1nc(SCC(=O)N2CCc3ccccc32)n[nH]1 | -4% | 47 | 6% | 1% | -3% | 21*
COc1ccc(C(=O)NCC(C)(C)CNC(=O)c2ccc(OC)cc2)cc1 | 2% | . | . | . | -2% | .
COCCCNC(=S)NNC(=S)Nc1cccc(Cl)c1 | 2% | 90* | 3% | 20% | -15% | 28*
O=C(CSCc1ccccc1)Nc1ccc(F)c(F)c1 | -18% | 73* | 2% | 2% | -3% | 47*
O=C(Nc1ccccc1C(=O)Nc1ccccc1)c1ccccc1F | 8% | -4 | 3% | -2% | 3% | -5
CCOC(=O)N1CCC(NS(=O)(=O)c2ccc(NC(C)=O)c(Cl)c2)CC1 | 17% | 37 | -2% | 7% | 8% | -1
CCOc1cc(C(=O)N2CC(=O)Nc3ccc(C)cc3C2c2ccccc2)cc(OCC)c1OCC (stereo unspecified) | . | . | . | . | 1% | .
COc1cccc(OCC(O)CN2CCC(CN3C(=O)c4cccc5cccc(c45)C3=O)CC2)c1 (stereo unspecified) | 2% | 13 | 15% | -4% | 0% | -5
CC(C)Cc1nnc(NC(=O)CCC(=O)N2CCN(Cc3ccc(Cl)cc3)CC2)s1 | 1% | -7 | 12% | 4% | -12% | -5
COc1cccc2sc(Nc3nc4ccc(NC(C)=O)cc4s3)nc12 | 4% | 44* | -3% | -5% | -8% | 22*
O=C(NC1C(=O)NNC1c1ccccc1)c1ccccc1 (stereo unspecified) | 15% | 116* | 0% | -8% | -22% | 21*
Cc1cc(C(F)(F)F)c2c(N)c(C(=O)Nc3cc(C)on3)sc2n1 | 9% | 117* | -3% | 9% | -15% | 55*
COc1cccc(/C=N/N2CCN(Cc3ccccc3)CC2)c1O | -21% | 28 | 0% | 4% | -1% | 24*
CN(C(=O)c1cc2c(s1)-c1ccc(Cl)cc1SC2)c1cccc(C(F)(F)F)c1 | . | . | . | . | 5% | .
Cc1ccc(-n2nc(C)c3c(C(=O)O)cc(C)nc32)cc1 | . | . | . | . | 3% | .
COc1ccc(Br)cc1C1NC(c2ccc3c(c2)OCO3)=CC(c2cc(Cl)ccc2O)N1 (stereo unspecified) | . | 90* | . | . | . | 45*
CN(C)C(=O)c1ccc(-c2nc(Nc3ccccc3)c3ccccc3n2)cc1 | . | . | . | -13% | . | .
CCOc1cc(/C=C2/C(=N)N3C(=NC2=O)SN=C3S(C)(=O)=O)ccc1OS(=O)(=O)c1ccccc1 | -7% | -2 | 4% | . | -5% | -1
Cc1ccc(NCc2ccc(C)s2)cc1 | . | 66* | -4% | 8% | . | 37*
Clc1cccc(CSc2nnc(-c3c[nH]c4ccccc34)o2)c1 | -28% | 9 | -2% | -18% | 3% | 9.8*
COc1ccccc1CNC(=O)c1cc2c(=O)n(Cc3cccs3)ccc2nc1C | . | . | . | . | -2% | .
